Assay in all cases: DAPPL (digital affinity profiling via proximity ligation, sequencing); 10 mM Tris-HCl pH 7.5, 50 mM NaCl, 1 mM DTT, 4% glycerol, room temperature, 30 min; GST-TFs on glutathione beads, 16-mer random dsDNA library, 0.1% formaldehyde crosslink after washing; high values mean tight binding
The target in one assay is T1, FLI1 (Homo sapiens, UniProt Q01543 1-452).
T1 sequence: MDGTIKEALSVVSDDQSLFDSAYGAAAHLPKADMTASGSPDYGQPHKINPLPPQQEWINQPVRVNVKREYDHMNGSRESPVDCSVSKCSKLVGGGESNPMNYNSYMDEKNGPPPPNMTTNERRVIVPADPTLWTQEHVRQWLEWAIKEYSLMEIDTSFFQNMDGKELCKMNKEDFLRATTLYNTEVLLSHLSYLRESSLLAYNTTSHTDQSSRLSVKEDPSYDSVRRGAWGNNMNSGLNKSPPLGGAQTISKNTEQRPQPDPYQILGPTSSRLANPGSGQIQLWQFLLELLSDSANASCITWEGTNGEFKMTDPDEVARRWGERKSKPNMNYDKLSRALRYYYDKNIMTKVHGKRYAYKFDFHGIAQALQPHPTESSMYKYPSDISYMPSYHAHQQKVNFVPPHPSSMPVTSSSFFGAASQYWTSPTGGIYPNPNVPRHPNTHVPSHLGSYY
The settings on record: protein: recombinant; tags: N-terminal GST; dsDNA, one strand shown. An outline of the steps: (§1)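 Sequencing on an Illumina NextSeq500 followed washing, crosslinking with 0.1% formaldehyde, proximity ligation (BsaI/T4 ligase, 1 h, 37 °C) and PCR amplification of pools that had been incubated for 30 min at room temperature with 200 nmole of a random double-stranded 16-mer DNA library in Tris/NaCl/DTT/glycerol buffer. Each pool held DNA-barcoded human transcription factors, expressed in yeast as GST fusions and captured on glutathione beads, plus a tag-only sample. Binding signal is a hexamer's read frequency for a factor divided by its frequency in the tag-only sample.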

The next assay addresses T2, ELK1 (Homo sapiens, UniProt P19419 1-428).
T2 sequence: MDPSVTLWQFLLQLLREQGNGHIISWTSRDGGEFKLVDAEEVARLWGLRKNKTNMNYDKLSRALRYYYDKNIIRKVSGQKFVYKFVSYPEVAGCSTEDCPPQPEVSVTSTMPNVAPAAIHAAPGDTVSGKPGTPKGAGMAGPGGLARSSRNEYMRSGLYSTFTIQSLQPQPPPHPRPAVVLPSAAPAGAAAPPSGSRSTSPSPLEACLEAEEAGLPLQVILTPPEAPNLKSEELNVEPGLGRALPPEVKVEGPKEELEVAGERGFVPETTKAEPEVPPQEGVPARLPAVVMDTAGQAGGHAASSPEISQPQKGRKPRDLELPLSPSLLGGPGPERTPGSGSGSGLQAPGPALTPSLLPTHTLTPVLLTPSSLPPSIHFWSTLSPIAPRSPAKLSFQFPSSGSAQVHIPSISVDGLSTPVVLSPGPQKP
Particulars: protein: recombinant; tags: N-terminal GST; dsDNA, one strand shown. The essentials: as §1

The target in the next assay is T3, GABPA (Homo sapiens, UniProt Q06546 1-454).
T3 sequence: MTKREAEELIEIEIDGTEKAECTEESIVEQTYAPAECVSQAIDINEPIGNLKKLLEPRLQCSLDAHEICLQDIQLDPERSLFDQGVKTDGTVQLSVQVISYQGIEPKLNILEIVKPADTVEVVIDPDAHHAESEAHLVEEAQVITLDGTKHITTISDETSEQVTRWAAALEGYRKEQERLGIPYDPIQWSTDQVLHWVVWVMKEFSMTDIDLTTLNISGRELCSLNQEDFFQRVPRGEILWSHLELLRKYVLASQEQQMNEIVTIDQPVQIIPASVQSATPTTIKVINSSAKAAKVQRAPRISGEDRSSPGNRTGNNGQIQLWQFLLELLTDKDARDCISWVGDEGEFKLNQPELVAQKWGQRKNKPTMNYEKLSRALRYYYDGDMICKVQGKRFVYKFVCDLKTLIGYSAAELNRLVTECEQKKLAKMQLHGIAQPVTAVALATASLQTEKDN
Particulars: protein: recombinant; tags: N-terminal GST; dsDNA, one strand shown. The essentials: as §1

For a further assay, the target named is T4, ERG (Homo sapiens, UniProt P11308 1-479).
T4 sequence: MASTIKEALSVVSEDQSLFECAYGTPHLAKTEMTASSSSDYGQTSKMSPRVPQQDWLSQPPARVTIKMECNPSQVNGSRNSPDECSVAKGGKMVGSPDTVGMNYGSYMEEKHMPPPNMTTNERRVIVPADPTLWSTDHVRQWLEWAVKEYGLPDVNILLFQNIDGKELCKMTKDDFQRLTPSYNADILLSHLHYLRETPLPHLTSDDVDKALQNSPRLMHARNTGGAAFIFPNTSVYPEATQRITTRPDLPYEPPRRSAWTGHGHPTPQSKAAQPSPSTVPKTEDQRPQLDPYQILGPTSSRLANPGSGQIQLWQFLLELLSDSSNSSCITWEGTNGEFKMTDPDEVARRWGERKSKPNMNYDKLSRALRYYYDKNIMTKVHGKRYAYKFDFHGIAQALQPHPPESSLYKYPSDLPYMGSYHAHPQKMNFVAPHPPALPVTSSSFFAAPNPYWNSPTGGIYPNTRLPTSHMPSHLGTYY
The settings on record: protein: recombinant; tags: N-terminal GST; dsDNA, one strand shown. The essentials:
as §1

A further assay addresses ELF1 (Homo sapiens, UniProt P32519 1-619). Particulars: protein: recombinant; tags: N-terminal GST; dsDNA, one strand shown. An outline of the steps:
as §1

The target of another assay is T5, EHF (Homo sapiens, UniProt Q9NZC4 1-300).
T5 sequence: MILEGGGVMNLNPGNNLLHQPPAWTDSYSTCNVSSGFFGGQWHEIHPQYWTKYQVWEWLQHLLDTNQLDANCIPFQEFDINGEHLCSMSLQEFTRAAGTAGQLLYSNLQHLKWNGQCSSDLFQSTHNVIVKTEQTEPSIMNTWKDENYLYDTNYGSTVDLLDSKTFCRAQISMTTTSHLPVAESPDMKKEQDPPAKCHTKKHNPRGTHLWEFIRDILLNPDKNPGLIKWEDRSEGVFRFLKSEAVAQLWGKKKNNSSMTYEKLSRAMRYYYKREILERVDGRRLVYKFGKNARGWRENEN
The settings on record: protein: recombinant; tags: N-terminal GST; dsDNA, one strand shown. An outline of the steps:
as §1

A further assay concerns the target SPI1 (Homo sapiens, UniProt P17947 1-270). Particulars: protein: recombinant; tags: N-terminal GST; dsDNA, one strand shown. The essentials:
as §1

In the next assay the target is SPIB (Homo sapiens, UniProt Q01892 1-262). The settings on record: protein: recombinant; tags: N-terminal GST; dsDNA, one strand shown. An outline of the steps:
as §1

The target in a further assay is T6, ELK3 (Homo sapiens, UniProt P41970 1-407).
T6 sequence: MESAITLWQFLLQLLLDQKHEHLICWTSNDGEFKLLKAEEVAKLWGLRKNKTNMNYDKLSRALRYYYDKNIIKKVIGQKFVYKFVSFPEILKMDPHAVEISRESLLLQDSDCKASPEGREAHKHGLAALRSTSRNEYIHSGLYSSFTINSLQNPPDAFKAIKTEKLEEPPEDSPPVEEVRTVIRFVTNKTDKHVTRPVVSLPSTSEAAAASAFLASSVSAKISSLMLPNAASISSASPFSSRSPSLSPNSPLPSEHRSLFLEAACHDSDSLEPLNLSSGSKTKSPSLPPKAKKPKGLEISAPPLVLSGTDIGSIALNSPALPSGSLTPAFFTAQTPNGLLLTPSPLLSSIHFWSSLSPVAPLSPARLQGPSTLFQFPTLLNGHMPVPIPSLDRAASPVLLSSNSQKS
Particulars: protein: recombinant; tags: N-terminal GST; dsDNA, one strand shown. The essentials: as §1

A further assay concerns the target T7, FEV (Homo sapiens, UniProt Q99581 1-238).
T7 sequence: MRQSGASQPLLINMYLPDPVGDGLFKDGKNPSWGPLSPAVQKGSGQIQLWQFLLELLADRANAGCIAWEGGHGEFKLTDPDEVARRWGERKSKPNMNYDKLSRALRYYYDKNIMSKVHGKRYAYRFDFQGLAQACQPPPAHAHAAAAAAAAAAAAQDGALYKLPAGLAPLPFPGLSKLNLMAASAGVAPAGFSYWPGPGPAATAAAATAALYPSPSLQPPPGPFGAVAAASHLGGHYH
The settings on record: protein: recombinant; tags: N-terminal GST; dsDNA, one strand shown. An outline of the steps: as §1

A further assay has as its target ETV5 (Homo sapiens, UniProt P41161 1-510). The settings on record: protein: recombinant; tags: N-terminal GST; dsDNA, one strand shown. The essentials: as §1
The next assay has as its target HSF1 (Homo sapiens, UniProt Q00613 1-529). Particulars: protein: recombinant; tags: N-terminal GST; chain copies: 3; dsDNA, one strand shown. An outline of the steps: as §1
For a further assay, the target named is T8, SPIC (Homo sapiens, UniProt Q8N5J4 1-248).
T8 sequence: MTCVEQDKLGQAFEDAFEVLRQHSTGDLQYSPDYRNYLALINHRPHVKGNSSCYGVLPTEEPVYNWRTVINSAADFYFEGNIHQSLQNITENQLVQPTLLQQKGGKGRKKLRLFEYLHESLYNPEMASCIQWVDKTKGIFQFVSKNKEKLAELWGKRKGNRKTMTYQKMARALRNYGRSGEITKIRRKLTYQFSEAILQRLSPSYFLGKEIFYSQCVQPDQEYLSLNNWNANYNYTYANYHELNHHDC
Particulars: protein: recombinant; tags: N-terminal GST; dsDNA, one strand shown. An outline of the steps:
as §1

A further assay addresses ELF4 (Homo sapiens, UniProt Q99607 1-663). The settings on record: protein: recombinant; tags: N-terminal GST; dsDNA, one strand shown. An outline of the steps:
as §1

The target in the next assay is T9, ELK4 (Homo sapiens, UniProt P28324-2 1-405).
T9 sequence: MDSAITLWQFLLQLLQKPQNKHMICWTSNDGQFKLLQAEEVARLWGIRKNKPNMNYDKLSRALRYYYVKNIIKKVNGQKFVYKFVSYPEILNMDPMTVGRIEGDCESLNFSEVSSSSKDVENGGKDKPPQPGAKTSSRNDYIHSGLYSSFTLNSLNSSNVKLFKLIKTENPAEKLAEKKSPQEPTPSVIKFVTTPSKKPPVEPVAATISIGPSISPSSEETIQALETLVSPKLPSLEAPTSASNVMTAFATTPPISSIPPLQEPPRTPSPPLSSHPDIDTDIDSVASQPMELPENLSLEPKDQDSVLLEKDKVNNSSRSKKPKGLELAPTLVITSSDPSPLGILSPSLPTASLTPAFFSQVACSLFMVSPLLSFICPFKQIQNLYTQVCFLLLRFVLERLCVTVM
Particulars: protein: recombinant; tags: N-terminal GST; dsDNA, one strand shown. The essentials:
as §1

The target in the next assay is T10, ETV2 (Homo sapiens, UniProt O00321 1-342).
T10 sequence: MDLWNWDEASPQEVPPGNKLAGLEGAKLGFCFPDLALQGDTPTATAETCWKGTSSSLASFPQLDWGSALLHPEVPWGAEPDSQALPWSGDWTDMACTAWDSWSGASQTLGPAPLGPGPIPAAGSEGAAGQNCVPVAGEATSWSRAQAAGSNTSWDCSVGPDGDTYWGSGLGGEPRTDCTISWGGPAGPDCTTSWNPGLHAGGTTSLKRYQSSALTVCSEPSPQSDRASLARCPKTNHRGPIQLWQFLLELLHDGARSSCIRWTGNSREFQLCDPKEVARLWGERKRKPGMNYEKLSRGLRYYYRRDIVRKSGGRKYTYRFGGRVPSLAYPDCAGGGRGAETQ
The settings on record: protein: recombinant; tags: N-terminal GST; dsDNA, one strand shown. An outline of the steps: as §1

The target in the next assay is T11, ELF3 (Homo sapiens, UniProt P78545 1-371).
T11 sequence: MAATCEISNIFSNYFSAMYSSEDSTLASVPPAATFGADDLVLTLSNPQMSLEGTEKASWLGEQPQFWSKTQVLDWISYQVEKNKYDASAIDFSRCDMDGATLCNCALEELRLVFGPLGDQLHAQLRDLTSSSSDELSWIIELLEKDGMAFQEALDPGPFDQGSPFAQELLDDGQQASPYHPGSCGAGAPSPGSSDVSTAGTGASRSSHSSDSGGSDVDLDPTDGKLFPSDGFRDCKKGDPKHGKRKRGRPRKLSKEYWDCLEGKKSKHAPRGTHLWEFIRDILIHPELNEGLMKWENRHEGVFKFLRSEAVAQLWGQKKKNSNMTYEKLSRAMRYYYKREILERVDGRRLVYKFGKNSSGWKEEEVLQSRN
The settings on record: protein: recombinant; tags: N-terminal GST; dsDNA, one strand shown. The essentials: as §1

The target of another assay is ETV1 (Homo sapiens, UniProt P50549 1-477). Particulars: protein: recombinant; tags: N-terminal GST; dsDNA, one strand shown. An outline of the steps:
as §1

Sequence of ETV1 (P50549 whole entry): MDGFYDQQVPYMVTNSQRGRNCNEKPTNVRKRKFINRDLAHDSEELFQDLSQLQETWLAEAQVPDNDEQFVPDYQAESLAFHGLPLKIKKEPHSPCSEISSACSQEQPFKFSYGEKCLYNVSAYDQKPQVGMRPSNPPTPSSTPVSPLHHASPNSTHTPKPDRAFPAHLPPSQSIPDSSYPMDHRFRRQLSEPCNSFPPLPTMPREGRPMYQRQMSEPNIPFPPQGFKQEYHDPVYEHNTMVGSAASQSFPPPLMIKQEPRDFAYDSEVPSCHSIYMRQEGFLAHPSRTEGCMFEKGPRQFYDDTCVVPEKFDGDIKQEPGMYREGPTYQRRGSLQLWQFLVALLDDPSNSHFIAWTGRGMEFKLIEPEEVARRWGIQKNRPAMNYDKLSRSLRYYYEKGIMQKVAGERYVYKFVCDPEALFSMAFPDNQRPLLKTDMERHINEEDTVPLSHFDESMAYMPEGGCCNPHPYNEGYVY
Sequence of ETV5 (P41161 whole entry): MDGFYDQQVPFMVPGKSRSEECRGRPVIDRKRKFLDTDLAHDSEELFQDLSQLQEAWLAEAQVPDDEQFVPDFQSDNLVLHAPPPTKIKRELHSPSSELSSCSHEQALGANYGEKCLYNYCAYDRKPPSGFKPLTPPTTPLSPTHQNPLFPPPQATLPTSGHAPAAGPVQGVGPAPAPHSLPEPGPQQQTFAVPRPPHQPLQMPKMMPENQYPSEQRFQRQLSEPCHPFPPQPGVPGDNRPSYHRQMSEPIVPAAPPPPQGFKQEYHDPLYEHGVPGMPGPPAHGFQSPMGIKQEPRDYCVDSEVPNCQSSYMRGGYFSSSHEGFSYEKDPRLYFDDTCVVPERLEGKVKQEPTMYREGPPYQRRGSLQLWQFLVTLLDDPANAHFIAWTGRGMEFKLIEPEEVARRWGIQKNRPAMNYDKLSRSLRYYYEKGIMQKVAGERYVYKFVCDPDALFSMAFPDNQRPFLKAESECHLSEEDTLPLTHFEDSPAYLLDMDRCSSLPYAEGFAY
Sequence of HSF1 (Q00613 whole entry): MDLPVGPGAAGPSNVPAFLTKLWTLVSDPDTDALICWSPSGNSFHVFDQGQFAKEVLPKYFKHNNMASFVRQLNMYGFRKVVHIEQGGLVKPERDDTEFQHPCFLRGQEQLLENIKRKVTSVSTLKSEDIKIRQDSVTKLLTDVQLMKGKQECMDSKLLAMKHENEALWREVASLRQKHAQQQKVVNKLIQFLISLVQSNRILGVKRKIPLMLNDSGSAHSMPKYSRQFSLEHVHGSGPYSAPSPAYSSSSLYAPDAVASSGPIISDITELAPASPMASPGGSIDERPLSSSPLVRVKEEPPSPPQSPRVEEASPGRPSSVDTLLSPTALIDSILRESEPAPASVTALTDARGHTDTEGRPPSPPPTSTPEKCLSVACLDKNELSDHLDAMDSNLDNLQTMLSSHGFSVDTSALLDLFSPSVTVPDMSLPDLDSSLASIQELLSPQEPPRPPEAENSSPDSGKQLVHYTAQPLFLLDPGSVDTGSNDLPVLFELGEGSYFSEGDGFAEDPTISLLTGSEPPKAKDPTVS
Sequence of ELF4 (Q99607 whole entry): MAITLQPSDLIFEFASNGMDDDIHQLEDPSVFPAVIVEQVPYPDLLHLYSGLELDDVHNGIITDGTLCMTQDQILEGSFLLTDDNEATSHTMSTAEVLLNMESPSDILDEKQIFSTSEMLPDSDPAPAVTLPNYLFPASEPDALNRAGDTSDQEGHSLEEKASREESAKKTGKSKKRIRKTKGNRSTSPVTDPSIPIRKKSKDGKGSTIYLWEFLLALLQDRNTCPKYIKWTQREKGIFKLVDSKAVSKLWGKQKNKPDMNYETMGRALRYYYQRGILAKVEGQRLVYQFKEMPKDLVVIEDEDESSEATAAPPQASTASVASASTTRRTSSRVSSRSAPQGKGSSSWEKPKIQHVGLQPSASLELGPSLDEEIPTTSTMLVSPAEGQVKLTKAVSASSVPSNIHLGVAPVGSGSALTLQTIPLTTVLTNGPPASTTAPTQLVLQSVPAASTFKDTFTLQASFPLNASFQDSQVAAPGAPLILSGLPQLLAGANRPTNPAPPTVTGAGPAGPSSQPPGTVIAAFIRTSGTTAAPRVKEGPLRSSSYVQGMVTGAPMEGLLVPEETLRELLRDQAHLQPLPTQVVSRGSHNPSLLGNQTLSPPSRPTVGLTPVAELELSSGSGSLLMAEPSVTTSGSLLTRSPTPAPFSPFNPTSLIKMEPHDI
Sequence of ELF1 (P32519 whole entry): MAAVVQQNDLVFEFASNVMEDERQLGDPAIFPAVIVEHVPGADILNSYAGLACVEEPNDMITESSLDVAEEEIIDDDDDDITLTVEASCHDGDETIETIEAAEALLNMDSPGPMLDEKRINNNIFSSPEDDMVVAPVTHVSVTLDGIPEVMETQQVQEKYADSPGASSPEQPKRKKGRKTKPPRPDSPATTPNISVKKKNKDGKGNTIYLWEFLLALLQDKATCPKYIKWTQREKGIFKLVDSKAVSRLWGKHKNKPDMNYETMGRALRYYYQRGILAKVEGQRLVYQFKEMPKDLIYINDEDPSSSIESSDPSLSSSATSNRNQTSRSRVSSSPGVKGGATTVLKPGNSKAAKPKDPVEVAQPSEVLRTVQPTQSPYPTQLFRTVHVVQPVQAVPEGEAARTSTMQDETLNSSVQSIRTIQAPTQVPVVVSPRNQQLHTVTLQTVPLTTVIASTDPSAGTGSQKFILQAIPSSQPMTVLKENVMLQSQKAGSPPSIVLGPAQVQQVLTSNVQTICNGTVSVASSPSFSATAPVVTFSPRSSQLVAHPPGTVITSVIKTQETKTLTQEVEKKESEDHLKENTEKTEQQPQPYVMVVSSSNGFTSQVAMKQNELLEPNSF
Sequence of SPIB (Q01892 whole entry): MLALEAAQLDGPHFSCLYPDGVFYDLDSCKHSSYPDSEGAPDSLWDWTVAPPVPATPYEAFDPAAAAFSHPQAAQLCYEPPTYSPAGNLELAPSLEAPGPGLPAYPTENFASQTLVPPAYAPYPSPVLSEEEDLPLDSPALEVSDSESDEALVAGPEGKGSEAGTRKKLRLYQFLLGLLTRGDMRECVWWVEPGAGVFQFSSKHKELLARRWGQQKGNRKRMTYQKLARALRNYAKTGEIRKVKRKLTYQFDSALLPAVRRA

Regarding CGCTCC, the binding signal with FLI1 was 1.37 fold enrichment (6-mer frequency, TF over GST control); in the assay with ELK1, 1.28 fold enrichment (6-mer frequency, TF over GST control); in the assay with GABPA, 1.37 fold enrichment (6-mer frequency, TF over GST control); with ERG, 1.33 fold enrichment (6-mer frequency, TF over GST control); with ELF1, 1.31 fold enrichment (6-mer frequency, TF over GST control); with EHF, 1.24 fold enrichment (6-mer frequency, TF over GST control). Also, the binding signal was 1.29 fold enrichment (6-mer frequency, TF over GST control) in the assay with SPI1; 1.36 fold enrichment (6-mer frequency, TF over GST control) in the assay with SPIB; 1.37 fold enrichment (6-mer frequency, TF over GST control) with ELK3; 1.34 fold enrichment (6-mer frequency, TF over GST control) with FEV; 1.31 fold enrichment (6-mer frequency, TF over GST control) with ETV5; 1.09 fold enrichment (6-mer frequency, TF over GST control) with HSF1. The binding signal in the assay with SPIC is 1.33 fold enrichment (6-mer frequency, TF over GST control); with ELF4, 1.38 fold enrichment (6-mer frequency, TF over GST control); in the assay with ELK4 it was 1.41 fold enrichment (6-mer frequency, TF over GST control); with ETV2, 1.36 fold enrichment (6-mer frequency, TF over GST control); with ELF3, 1.3 fold enrichment (6-mer frequency, TF over GST control); with ETV1, 1.26 fold enrichment (6-mer frequency, TF over GST control).

(Values after PMC7862700, “An all-to-all approach to the identification of sequence-specific readers for epigenetic DNA modifications on cytosine”.)
